Screening data as filed in PubChem.
This excerpt belongs to a sample that is enriched for hits.
Tg IFNy HTS: T. gondii growth inhibition with IFN-gamma, primary screen, cell-based | Toxoplasma gondii growth in IFN-gamma-treated host cells; active compounds read low | activity change, negative = inhibition, % (test concentration not listed) | 69,000 tested, 3.8% active; in the data active = activity change below about -70%, passing the limit was not always enough;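 note: host cells are HeLa cells infected with Toxoplasma gondii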
Hits are given with their value; – = inactive; ! = not active in a repeat.

SMILES	Tg IFNy HTS
O=C(CCCN1C(=O)c2cccc3cccc(c23)C1=O)OCc1ccc2c(c1)OCO2	–
O=C(c1ccncc1)N1CCC2(CCCN(c3ncc(F)cn3)C2)C1 (stereo not drawn)	–
CCOC(=O)CN1C(=N)N(c2nc(SC)nc(N(C)C)n2)CC1=O	–
O=C(CCSc1nc(-c2ccc3c(c2)OCO3)cc(C(F)(F)F)n1)N1CCCCC1	-76.3
Cc1oc(-c2ccccc2)nc1Cn1nnc(C(=O)Nc2ccc(Cl)c(Cl)c2)c1C	–
CC(C)(C)c1ccc(C(=O)CCCN2CCC(OC(c3ccccc3)c3ccccc3)CC2)cc1	-86.0
COCC(NC(=O)c1sc2ncn(C)c(=O)c2c1C)c1ccnn1C (stereo not drawn)	–
Cc1cc2oc(=O)cc(C)c2cc1NC(=O)C1CC(C(C)C)=NO1 (stereo not drawn)	–
Cc1ccc(CN2CCC3(CC2)c2ncc(-c4ccccc4)n2CCN3C)o1	–
c1cncc(COCC2CNCc3nccn3C2)c1 (stereo not drawn)	-82
Cc1nnsc1C(=O)N1C2CCC1CC(c1ccc(F)cc1)C2 (stereo not drawn)	–
O=C(CC(=O)c1ccccc1O)c1ccc(F)cc1	-109.5
Nc1nc2nc3nc(N)sc3cc2s1	–
CN1[C@H]2CC[C@@H]1CN(C(=O)c1ccc(-n3cnnc3)cc1)CC2	–
CCC(=O)N1CCc2c([nH]c3ccccc23)C12C(=O)N(C)c1ccc(Br)cc12 (stereo not drawn)	–
Cc1ccc(CNc2nc(-c3nnc(-c4cccc(C)c4)o3)nc3ccccc23)cc1	–
CC1=NN(C)C(=O)/C1=N\OC(=O)c1ccc(Cl)cc1	–
COc1ccc(C(C)=O)cc1CSc1nc2ccc(C(F)(F)F)cc2[nH]1	–
O=C(O/N=C1/C(=O)c2ccccc2-c2ccccc21)c1ccccc1	-103.1
Cc1oc(-c2ccc(NC(=O)c3cccc(F)c3)cc2)nc1Cn1cccn1	-87
CC(=O)N1CC[C@H](OCc2csc(C)n2)[C@@H](Cc2ccccc2)C1	–
CCOc1ccc(NC(=O)C(=O)NCCc2sc(-c3cccc(C)c3)nc2C)cc1	–
Cc1cccc(-c2nnc(-c3nc(N4CCOCC4)c4ccccc4n3)o2)c1	–
Cc1ccc(-c2coc(-c3ccc(NC(=O)c4ccc(Br)o4)cc3)n2)c(C)c1	–
O=C(O)c1ccc(OCc2ccccc2)cc1	–
SMILES	Tg IFNy HTS
COc1ncccc1CN1CCOc2c(O)cc(-c3ccc(C)s3)cc2C1	–
Cc1ccc(-c2nc3c(s2)CN(S(=O)(=O)c2ccc(F)cc2)CC3)cc1	–
CCn1ccc2cc(S(=O)(=O)N3CCC(C(=O)N4CCCC4)CC3)ccc21	–
COc1ccc2[nH]c(CNC(=O)c3cn(C4CCCCC4)nn3)cc2c1	–
CN(C)C(=O)Nc1cccc(-c2ccc(N(C)C)cc2)c1	–
COc1cccc(-c2ccc(O)cc2)n1	–
Cc1ccc(C(=O)NCCc2sc(-c3ccc(F)cc3)nc2C)cc1	–
CCS(=O)(=O)N1CCc2ncnc(N3CCOCC3)c2CC1	–
Cc1ccc(Nc2nc(C(=O)NC3CCCCCC3)nc3ccccc23)cc1	-75
COc1ccc(CNC(=O)c2nnn(Cc3nc(-c4ccc(C)cc4)oc3C)c2C)cc1OC	-87
CC(C)Cc1noc(CN(C)C(=O)C2CC3(CCNCC3)CN2)n1 (stereo not drawn)	–
CC1C(c2ccccc2)N(C)C(c2ccccc2)CC1(O)Cc1ccccc1 (stereo not drawn)	-85
Cc1cc2c(cc1-c1nccn1-c1ccc3cn[nH]c3c1)OCO2	-81
CCN1C(=O)CCc2cc(NC(=O)CC(C)C)ccc21	–
COc1ncc(C(=O)N2CCC3(CCNCC3)CC2)cn1	–
Cc1noc2nc(C3CC3)cc(C(=O)N3CCCC(N(C)C)CC3)c12 (stereo not drawn)	–
COc1ccc(-c2nc3c(s2)CN(S(=O)(=O)c2ccc(C(C)(C)C)cc2)CC3)cc1	–
CCOC(=O)c1cc(-c2ccccc2)sc1NC(=O)c1ccc(Cl)cc1	–
C=C(C)[C@@H]1CC[C@]2(CO)CC[C@]3(C)[C@H](CC[C@@H]4[C@@]5(C)CC[C@H](O)C(C)(C)[C@@H]5CC[C@]43C)[C@@H]12	–
CSc1ccc(C2c3[nH]c4ccccc4c3CCN2C(=O)CCc2cccs2)cc1 (stereo not drawn)	-85
COc1cccc(CNC(=O)c2nc3c(o2)CN(C(=O)c2cccc(F)c2)C3)c1	–
Cc1ccc(-c2nc3c(s2)CN(S(=O)(=O)c2ccc(C)c(C)c2)CC3)cc1	–
CCOCC1CN(C(=O)c2ccnnc2)Cc2cnn(CC)c21 (stereo not drawn)	–
CN(C)c1ccc(-c2nnc(-c3ccc(Cl)cc3)o2)cc1	–
Cc1ccc(OCC(=O)NCCc2sc(-c3ccc(F)cc3)nc2C)cc1	–
SMILES	Tg IFNy HTS
C=C[C@@](C)(O)CCC1C(=C)CCC2[C@@](C)(CO)CCC[C@]12C (stereo partly drawn)	–
CN(C)CC(=O)N1CCc2sc(C(=O)NCc3cccc(F)c3)cc21	–
CN(C)C(=O)CN1C(=O)CCC12CCC(NCc1ccccn1)CC2 (stereo not drawn)	–
Cc1nn(C(C)CC(=O)Nc2ccnn2Cc2ccc3c(c2)OCO3)c(C)c1Cl (stereo not drawn)	–
Cc1nc2c(c(NC3CC3)n1)CCN(Cc1cnn(C)c1)CC2	–
OC1(c2ccc(Cl)c(C(F)(F)F)c2)CCN(CCCC(c2ccc(F)cc2)c2ccc(F)cc2)CC1	-85!
CS(=O)(=O)c1cccc(C(=O)Oc2ccccc2)c1	–
COc1cccc(CNC(=O)c2nnn(Cc3nc(-c4ccc(C)cc4)oc3C)c2C)c1	-96
O=C(c1ccoc1)N1CCC2O[C@H](COCc3ccccn3)CCC21 (stereo partly drawn)	–
